Source: PubChem BioAssay (National Center for Advancing Translational Sciences (NCATS))
NPC1 prom act: activators of NPC1 promoter; Huh7 NPC1 promoter luciferase reporter, 24 h; Potency, µM (doses to about 9.22 µM), usual class: activators; 2.4% of 320,000 active; AID 485313; note: nearly all actives have a fitted effect of over 60% in size
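Compounds in DMSO were transferred onto Huh7 NPC1-luciferase reporter cells pre-incubated 2 h; after 24 h at 37 °C, Amplite reagent was dispensed and luminescence recorded 10 min later.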
SMN2 splice enh: increases expression of the SMN2 splice variant. HEK293 SMN2-luciferase splicing reporter, luminescence, 30-36 h. AID 1458. Potency, µM (doses to about 46.1 µM), usual class: activators. 2.8% of 210,000 active; note: nearly all actives have a fitted effect of over 55% in size
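HEK293 cells carry an SMN2 minigene-luciferase reporter in which exon 7 inclusion puts luciferase in frame. Cells were seeded at 2000 cells/well, attached for 10-12 hours, then exposed to compounds for 30-36 hours at 37C before ONE-Glo luminescence.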
FLuc modulator: inhibits or activates purified firefly luciferase, miR-21 counter-screen; P08659; purified FLuc, Km substrates, luminescence inhibition; Potency, µM (doses to about 57.5 µM), hits mostly inhibitors; 6.9% of 360,000 active; note: nearly all actives have a fitted effect of over 55% in size
Target sequence (P08659 whole entry, looked up): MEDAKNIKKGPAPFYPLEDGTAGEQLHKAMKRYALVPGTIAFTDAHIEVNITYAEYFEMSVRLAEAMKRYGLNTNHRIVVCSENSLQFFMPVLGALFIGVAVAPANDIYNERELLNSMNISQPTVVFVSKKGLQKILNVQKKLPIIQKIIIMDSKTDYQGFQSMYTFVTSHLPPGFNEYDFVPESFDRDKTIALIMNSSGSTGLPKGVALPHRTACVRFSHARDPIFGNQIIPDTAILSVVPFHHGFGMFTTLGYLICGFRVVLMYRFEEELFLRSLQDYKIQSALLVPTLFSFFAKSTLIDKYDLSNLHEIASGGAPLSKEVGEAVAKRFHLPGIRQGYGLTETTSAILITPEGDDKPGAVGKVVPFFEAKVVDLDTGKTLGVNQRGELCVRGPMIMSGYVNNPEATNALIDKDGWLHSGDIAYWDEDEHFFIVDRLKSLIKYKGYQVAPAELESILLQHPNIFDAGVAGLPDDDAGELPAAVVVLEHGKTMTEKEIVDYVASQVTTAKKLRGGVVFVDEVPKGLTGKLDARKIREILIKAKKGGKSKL
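Purified P. pyralis luciferase, 10 nM final, with Km-level 10 uM D-luciferin and 10 uM ATP in 50 mM Tris acetate pH 7.5, 10 mM Mg acetate, 0.01% Tween-20, 0.05% BSA; 6-point qHTS titration about 60 µM downward; luminescence read.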
ELG1 genotox: genotoxicity induction in ELG1-luciferase HEK293T cells. 1.3% of 330,000 active. AID 504466. HEK293T ELG1-luciferase reporter, luminescence, 16 h. Potency, µM (highest dose often 46 µM), most hits filed as activators; note: nearly all actives have a fitted effect of over 60% in size
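Step 1: seed 2,000 HEK293T ELG1-luciferase cells per well. Step 2: add compound or DMSO, incubate 16 hr at 37 °C. Step 3: ONE-Glo, 30 min at room temperature, read luminescence.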
uPA generation: inhibitors of cell surface uPA generation; cell surface uPA generation assay, qHTS; Potency, µM (top dose mostly 38.3 µM), actives largely listed as inhibitors; 0.31% of 330,000 active; AID 540303; active = well fitted inhibition curve with a large enough effect; inconclusive = small, poorly fitted or top-dose-only effect; inactive = no such curve, though single readings can be large or run the other way; tested in mouse RAW 264.7 cells; note: nearly all actives have a fitted effect of over 55% in size
Rab9 prom act: activates the Rab9 promoter. Huh7 Rab9 promoter-luciferase reporter, luminescence, 24 h. Potency, µM (highest dose often 9.22 µM), usual class: activators. 2.8% of 320,000 active. AID 485297; note: nearly all actives have a fitted effect of over 60% in size
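Luminescence read-out: Huh7 cells stably expressing Rab9-luciferase, treated 24 h with compound at 37 °C, then lysed with luciferase reagent for 10 min at ambient before reading.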
A number is an active result; 0 = inactive; ? = inconclusive; - = no result shown. Only some compounds are listed: those with a hit (about 7.3% of all), similar ones and a draw of the others. Unless noted, calls come from the whole dose curve; as a rule, active = well fitted curve in the direction sought with a large enough effect; inconclusive = small, poorly fitted or top-dose-only effect, or another doubt; inactive = no such curve, though single readings can be large; an effect the other way counts as inactive or inconclusive.

SMILES	NPC1 prom act	SMN2 splice enh	FLuc modulator	ELG1 genotox	uPA generation	Rab9 prom act
CCN(CC)S(=O)(=O)c1ccc(OC)c(NC(=O)c2ccc3c(c2)OCO3)c1	0	0	0	0	0	0
COc1cc(/C=N/Nc2ccc(C(F)(F)F)cn2)cc(OC)c1O	0	0	?	0	0	0
O=C(c1ccc(Br)o1)N1CCc2ccccc21	2.2µM	-	4.8µM	?	-	2.5µM
Cc1c(O)ccc(-c2[nH]ncc2-c2nc3ccccc3s2)c1O	0	0	0	0	0	0
O=C1N/C(=N/O)S/C1=C/c1cccc([N+](=O)[O-])c1	0	0	21µM	0	0	0
Cc1ccc(C(=O)Nc2cc(C(C)C)c(O)c(C(C)C)c2)cc1	0	0	24µM	0	0	0
COc1ccc(NC(=O)CC2C(=O)N(c3ccc(F)cc3)C(=O)N2Cc2ccco2)cc1 (centres undefined)	-	-	0	-	-	-
O=C(Nc1nnc(-c2ccc3c(c2)CCCC3)o1)c1ccccc1Cl	0	0	23.9µM	0	?	0
COc1cc(Cl)c(C)cc1NC(=O)CSc1cc(Cl)ccc1Cl	0	0	0	0	0	0
CCOc1ccc(Nc2oc(-c3ccc(Cl)cc3)nc2C#N)cc1	0	?	?	?	0	0
CC(C)CC(=O)Nc1ccc(-c2nc3ccccc3c(=O)o2)cc1	0	0	1.7µM	0	0	0
O=C(Nc1nc2cc3c(cc2s1)OCO3)c1cccc(N2C(=O)CCC2=O)c1	0	-	0.95µM	0	?	0
CCOC(=O)c1cnc(-c2ccccc2)nc1N	2.8µM	7.1µM	9.5µM	3.3µM	-	2µM
COc1ccccc1N1CCN(c2ncnc3c2cnn3C)CC1	-	-	0	-	-	-
COc1cccc(C(=O)O/N=C(\N)c2ccccn2)c1OC	?	-	0.95µM	1.8µM	?	0.71µM
COc1cc(C(=O)Nc2cc3c(cc2C)n(C)c(=O)c(=O)n3C)cc(OC)c1OC	-	0	0	-	-	-
COc1ccc(C(=O)Nc2ccc3ncccc3c2)cc1	0.28µM	-	0.43µM	0.65µM	0	0.28µM
O=C(Nc1ccccc1)c1ccncc1	-	0	0	-	0	-
Cc1ccc(NC(=O)/C=C/c2ccc3c(c2)OCO3)cc1S(=O)(=O)N1CCOCC1	0	0	11µM	0	0	0
CC(C)(C)NC(=O)CCCSc1nc2ccccc2s1	?	?	15µM	?	0	1.8µM
O=C(/C=C/c1ccc2c(c1)OCO2)Nc1nc(-c2ccc(F)cc2)cs1	0	0	?	0	-	0
N/C(=N\OC(=O)c1ccc(=O)n(Cc2ccccc2)c1)c1ccccn1	0	0	?	0	-	0
CCOC(=O)c1ccc(Nc2ccc(-c3ccc(OC)c(OC)c3)nn2)cc1	0	0	0	0	-	0
O=C(NC1=NCCS1)c1sc2ccccc2c1Cl	1.26µM	12.6µM	2.13µM	2.91µM	0	1.12µM
CCCS(=O)(=O)Nc1cccc(-c2ccc3nnc(C)n3n2)c1	0	16µM	0	?	0	0
SMILES	NPC1 prom act	SMN2 splice enh	FLuc modulator	ELG1 genotox	uPA generation	Rab9 prom act
O=C(COC(=O)/C=C/c1ccc(S(=O)(=O)N2CCOCC2)cc1)Nc1ccccc1F	-	-	-	0	0	-
COc1ccc(-c2nc(SCc3ccccc3)n(C(=O)c3ccco3)n2)cc1	0	?	?	0	-	?
Brc1ccc(CNCCCSc2nnnn2-c2ccccc2)cc1	-	-	0	-	-	-
COc1ccc(NC(=O)CN(C)S(=O)(=O)c2ccc3c(c2)CCCN3C(C)=O)cc1Cl	-	-	0	-	-	-
CC(C)c1ccc(S(=O)(=O)c2cnc(SCC(=O)Nc3cccc(C(F)(F)F)c3)nc2N)cc1	-	-	0	-	-	-
Cc1ccc2c(c1)c(=O)c(C(=O)c1ccc3c(c1)OCO3)cn2Cc1cccc(F)c1	-	0	0	-	-	-
C(=N\Nc1ccccn1)/c1ccc2c(c1)OCCO2	1.26µM	2.51µM	1.69µM	2.06µM	0	0.562µM
O=C(Cc1cccs1)N/N=C/c1ccccn1	0	-	0	0	0	0
Cc1c(Cl)cccc1NC(=O)Cn1nnc2sc3c(c2c1=O)CCCC3	-	0	0	-	-	-
Cn1cc(S(=O)(=O)N2CCCCCC2)cc1C(=O)NCc1ccccc1Cl	-	-	0	-	-	-
CCCN(C(=O)NCc1noc2ccc(C)cc12)c1ccc(Cl)c(Cl)c1	-	-	0	-	-	-
O=C(Nc1ncc([N+](=O)[O-])s1)c1cccc([N+](=O)[O-])c1	0.0891µM	-	0.675µM	?	0	0.1µM
O=C(Nc1ccc(Br)cc1F)c1ccc2nsnc2c1	1.58µM	-	?	10.3µM	0	3.55µM
Cc1nn(CCOc2ccccc2)c(=O)n1-c1c(F)cccc1F	2.8µM	13µM	24µM	?	0	4µM
CCOc1ccc(C(=O)Nc2cccc(C(=O)O)c2C)cc1Cl	?	0.5µM	3.4µM	0	0	?
CCOc1ccc(CCNC(=O)Cn2ccc3cc(S(=O)(=O)N4CCCCCC4)ccc32)cc1	-	-	0	-	-	-
COc1ccc(N=Cc2sc(O)c3ccccc23)cc1	?	2.82µM	3.79µM	0	0	1.58µM
O=C(Nc1cccnc1)c1cc(-c2ccc(Cl)cc2)on1	0	0	1.5µM	0	0	0
O=C(CNC(=O)c1ccccc1F)OCc1cc(=O)n2ccsc2n1	-	-	0	-	-	-
N#Cc1c(NC(=O)CCCC(=O)O)sc2c1CCCCC2	?	1.3µM	2.1µM	?	0	?
Clc1ccc(N2CCN(c3cnc4ccccc4n3)CC2)cc1	?	0	17µM	?	0	?
COc1ccc(/C(N)=N/OC(=O)CC2CCCCC2)cc1	0	-	17µM	?	0	0
CCC/C=C(\CCC)C(NS(=O)(=O)c1ccc(Cl)cc1)c1ccccc1 (centres undefined)	-	0	-	-	-	-
Cc1ccccc1OCc1nc(-c2ccc(NC(=O)c3ccc4c(c3)OCO4)cc2)no1	0	0	?	0	0	0
Nc1nc(-c2cc(-c3ccccc3)no2)cs1	1µM	-	3µM	2.1µM	0	1µM
SMILES	NPC1 prom act	SMN2 splice enh	FLuc modulator	ELG1 genotox	uPA generation	Rab9 prom act
O=C(/C=C/c1ccc2c(c1)OCO2)NCCSCc1ccc(Cl)cc1Cl	0	0	?	0	0	0
CCc1nnc(NC(=O)CSc2nc(-c3ccc(F)cc3)cc(-c3ccccc3)c2C#N)s1	0	-	?	0	0	0
CCOC(=O)/C(C#N)=C/c1ccc(N2CCN(C)CC2)cc1	0	0	26.9µM	0	0	0
O=C(Nc1cccnc1)c1cc(-c2ccc(Cl)cc2Cl)on1	4µM	-	0.38µM	?	0	?
CC(=O)N1CCC(N(Cc2ccco2)C(=O)Nc2ccc(Br)cc2F)CC1	-	-	0	-	-	-
Cc1ccc(NC(=O)CCC(=O)c2cccs2)cc1F	0	-	8.5µM	0	0	?
CC(C)Cn1cc(NC(=O)N2CCN(c3ccccc3F)CC2)c2ccccc2c1=O	-	-	0	-	-	-
COc1ccccc1C1C(C(=O)Nc2ccccc2)=C(C)Nc2nc(-c3ccccc3)nn21 (centres undefined)	-	0	0	-	-	-
Clc1ccc(-c2nnn(Cc3nc4ccccc4s3)n2)cc1	0	0	19µM	?	0	0
CCOC(=O)C(C)Sc1nnc(NC(=O)c2ccc3c(c2)OCO3)s1 (centres undefined)	0	0	16.9µM	0	0	0
